Results reported in PubChem BioAssay (NCI).
This is part of a sample that, as a whole, favours compounds with a hit. Of some 83,000 tested, about 20% had one in any assay.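 Step 1: grow cells in 96-well plates. Step 2: add test compound at a single concentration. Step 3: incubate 48 h. Step 4: record percent growth.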 Unmarked numbers belong to inactive results. The source made the active and inactive calls. The calls were made as follows: active = growth percent below 10; inactive = the rest.

What was measured:
Assay in all cases: NCI-60 one-dose screen, 48 h (100 = growth as untreated, 0 = no growth, -100 = all killed)
Conditions in all cases: 10 µM unless noted
SK-MEL-2 melanoma = system: SK-MEL-2 melanoma
EKVX NSCLC = system: EKVX NSCLC
SN12C renal = system: SN12C renal
UO-31 renal = system: UO-31 renal
TK-10 renal = system: TK-10 renal
ACHN renal = system: ACHN renal
CAKI-1 renal = system: CAKI-1 renal
A498 renal = system: A498 renal
CCRF-CEM leukemia = system: CCRF-CEM leukemia
MOLT-4 leukemia = system: MOLT-4 leukemia

Structure (SMILES) | growth (SK-MEL-2 melanoma) | growth (EKVX NSCLC) | growth (SN12C renal) | growth (UO-31 renal) | growth (TK-10 renal) | growth (ACHN renal) | growth (CAKI-1 renal) | growth (A498 renal) | growth (CCRF-CEM leukemia) | growth (MOLT-4 leukemia)
CCCCCCNC(=O)Oc1ccc(/C(=C(/C)c2ccc(OC)cc2)c2ccc(OCCN3CCCCCC3)cc2)cc1 | 74.5% | 54.8% | 14.5% | 6.69% (active) | 92.1% | 47.7% | 17.3% | 64.2% | 12.4% | 9.66% (active)
N#Cc1c(-c2cccs2)c(C#N)c(=O)n(Cc2nc3ccccc3[nH]2)c1N | 92.6% | 90.9% | 91.8% | 60% | 152% | 96.8% | 80.7% | 118% | 101% | 102%
O=C(CSc1nc2ccccc2c(=O)n1-c1ccc(S(=O)(=O)Nc2ccc(Cl)nn2)cc1)Nc1ccc(S(=O)(=O)Nc2ccc(Cl)nn2)cc1 | 120% | 99.8% | 106% | 87.9% | 106% | 98.2% | 91.9% | 104% | 101% | 97.6%
O=C(Nc1cccc(C(F)(F)F)c1)N1CCN(c2cc(-c3cn(-c4ccccc4)nc3-c3cccc(O)c3)ccn2)CC1 | 43.7% | 42% | 49% | 25.3% | 63.3% | 39.2% | 51.8% | 49.4% | 21.5% | 18.9%
COc1cccc2c1C=CC1(O2)Oc2cccc(OC)c2C=C1C (stereo not given) | 57.7% | 47.7% | 49% | 47% | 103% | 40.4% | 29.2% | 5.37% (active) | 10.1% | 11.7%
CCN(CC)c1ccc(/C=N/NC(=O)c2ccc(NS(C)(=O)=O)cc2)cc1 | 40.1% | 22.4% | 37.5% | 15.7% | 48.3% | 10.9% | 25.2% | 40.1% | 13% | 14.4%
Brc1ccc2[nH]cc(-c3nn4cc(-c5nccs5)nc4s3)c2c1 | 81.4% | 64.9% | 71.1% | -48.1% (active) | 98.3% | 3.16% (active) | -36.8% (active) | 47.5% | 17.1% | 16.5%
O=C(CCCCCCNC(=O)C(O)(O)C(F)(F)F)Nc1ncc(-c2ccccc2)s1 | -23.3% (active) | 20.8% | 2.31% (active) | -27.9% (active) | -10.3% (active) | -53.1% (active) | -40.4% (active) | -41.8% (active) | 22.5% | 5.09% (active)
Cc1cccc(N2CCN(C3=C(Cl)C(=O)c4ncccc4C3=O)CC2)c1 | 99.9% | 104% | 75.1% | 18.3% | 117% | -32.9% (active) | 52% | 103% | 4.71% (active) | 9.85% (active)
Brc1cccc(-c2cc(-c3cnc4c(c3)OCCO4)n[nH]2)c1 | 52.1% | 50.4% | 62.8% | 51% | 89.9% | 51.6% | 51.8% | 50.6% | 36.7% | 34.1%
O=C(CCCCCCN1CC(=O)N2[C@@H](c3ccc(Cl)s3)c3[nH]c4ccccc4c3C[C@H]2C1=O)NO | 59.9% | 49.1% | 72.7% | 57.8% | 43.4% | 66.8% | 48.8% | 72.8% | 16.7% | 11.2%
N#C/C(=N\Nc1ccc(F)cc1)C(=O)Nc1cc(-c2ccccc2)nn1-c1ccccc1 | 4.66% (active) | 5.52% (active) | 1.17% (active) | 3.54% (active) | 26.6% | 1.44% (active) | 2.61% (active) | -4.27% (active) | 15.7% | 21.9%
COC(=O)CCSC1=C(C)C(=O)c2ccccc2C1=O | 107% | 74.2% | 92.5% | 64.6% | 162% | 82.6% | 80.4% | 116% | 45.7% | 31.8%
O=C(Nc1ccc(Cl)c(C(F)(F)F)c1)Nc1ccc2c(ccn2C(=O)c2cccc(F)c2)c1 | 45.3% | 30% | 42.9% | 35.6% | 45.9% | 17.7% | 29.1% | 70.3% | 15.8% | 10.9%
C#CCOc1ccc(-c2csc(NC(=O)C=C)n2)cc1NS(=O)(=O)c1cccc2c(N(C)C)cccc12 | 69.4% | 66.1% | 31.2% | 21.9% | 63% | 9.85% (active) | 36.2% | 79.8% | 3.87% (active) | 1.79% (active)
COc1cc(C(=O)c2cc(C(C)=O)c3c(C)cccn23)cc(OC)c1OC | 98.9% | 99% | 80.9% | 75.6% | 108% | 97.9% | 84.5% | -10.4% (active) | 96.1% | 92.5%
COc1cc(C(=O)c2cc(C(C)=O)c3cccc(C)n23)cc(OC)c1OC | -11.8% (active) | 53.6% | 45.3% | 45.2% | 78.6% | 51.4% | 33.5% | 21.9% | 44.1% | 38.6%
COc1cc2cc(Oc3ccc(NC(=O)c4cc(C(F)(F)F)cc(C(F)(F)F)c4)cc3)c(C)nc2cc1OCCN1CCOCC1 | 101% | 57.7% | 83% | 55.8% | 105% | 77.3% | 52.8% | 55% | 45% | 66.1%
C=C(C)[C@@H]1CC[C@]2(C(=O)O)CC[C@]3(C)[C@H](CC[C@@H]4[C@@]5(C)C/C(=C/c6ccccn6)C(=O)C(C)(C)[C@@H]5CC[C@]43C)[C@@H]12 | 68.5% | 33.3% | 41.1% | 35.8% | 60.8% | 35.9% | 26.8% | 61.7% | 21.8% | 29.4%
O=C(NCCNc1cc(-c2cn(-c3ccccc3)nc2-c2cccc(O)c2)ccn1)Nc1cc(C(F)(F)F)cc(C(F)(F)F)c1 | 93.7% | 90.6% | 95.5% | 77.1% | 94.4% | 96.9% | 88.9% | 76.6% | 101% | 84.9%
CC1=C(C)C(=O)C(Nc2ccc(C)cc2)=C(Br)C1=O | 111% | 79.3% | 98.9% | 87.5% | 145% | 102% | 106% | 97.2% | 17.9% | -30.6% (active)
C#Cc1nc(/C=C\CCCCCCC(=O)NO)cs1 | 92.1% | 82.9% | 80.9% | -76.2% (active) | 42% | 11.3% | -20.2% (active) | 34.2% | -40.5% (active) | -24.6% (active)
Cn1c(SCC(=O)c2ccc(F)cc2)nc2ccccc2c1=O | 105% | 79.6% | 91.4% | 74.2% | 120% | 96.4% | 87.7% | 99.5% | 90.3% | 95.8%
Cc1ccc2c(n1)C(=O)C(Cl)=C(Nc1ccc(C(C)C)cc1)C2=O | 71.2% | -0.749% (active) | 46.4% | -65.3% (active) | 145% | -77.2% (active) | 77.3% | 133% | 3.85% (active) | 4.3% (active)
